Shown are actives, neighbours in structure and some others; about 5.7% of the full set was active somewhere.
AHR activator: activates the human aryl hydrocarbon receptor | P35869 | AHR-responsive luciferase reporter cells, luminescence | activation, % at 5 µM | hit rate 2.5% among 320,000; in the data active means activation above about 47%;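 further: 0% = vehicle wells and 100% = reference agonist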
Target sequence (P35869 whole entry, looked up): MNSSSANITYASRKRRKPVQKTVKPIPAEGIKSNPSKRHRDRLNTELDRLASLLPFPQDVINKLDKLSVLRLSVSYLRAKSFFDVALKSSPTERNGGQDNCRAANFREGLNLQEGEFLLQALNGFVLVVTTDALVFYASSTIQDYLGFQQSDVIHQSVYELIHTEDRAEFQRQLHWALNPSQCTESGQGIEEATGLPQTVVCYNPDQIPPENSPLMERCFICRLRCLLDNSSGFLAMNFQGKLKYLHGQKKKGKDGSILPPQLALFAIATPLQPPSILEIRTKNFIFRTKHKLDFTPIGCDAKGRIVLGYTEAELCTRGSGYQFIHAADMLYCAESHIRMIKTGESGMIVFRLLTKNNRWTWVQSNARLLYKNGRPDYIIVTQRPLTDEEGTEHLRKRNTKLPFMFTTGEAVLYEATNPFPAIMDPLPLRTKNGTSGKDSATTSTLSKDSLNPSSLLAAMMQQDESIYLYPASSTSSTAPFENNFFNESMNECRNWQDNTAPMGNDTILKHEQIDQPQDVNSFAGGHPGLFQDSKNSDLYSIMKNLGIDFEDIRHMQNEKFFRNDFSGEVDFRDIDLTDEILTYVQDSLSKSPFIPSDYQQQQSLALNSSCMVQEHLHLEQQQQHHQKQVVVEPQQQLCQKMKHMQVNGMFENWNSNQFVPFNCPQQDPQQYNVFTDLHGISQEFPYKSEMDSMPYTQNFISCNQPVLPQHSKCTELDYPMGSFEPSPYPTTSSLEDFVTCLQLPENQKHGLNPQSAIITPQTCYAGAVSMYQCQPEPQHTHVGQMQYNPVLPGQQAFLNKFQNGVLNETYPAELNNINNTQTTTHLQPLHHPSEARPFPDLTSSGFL
hgDAF12 agonist: agonists of H. glycines DAF-12 nuclear receptor | HEK293 GAL4-hgDAF12 UAS-luciferase reporter, agonist luminescence; normalized to butyrate control | hit rate 1.8% among 370,000 | activation, % at 6.8 µM;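 active means activation above a cutoff set at the mean of all screened compounds plus 3 SD, cut at about 10% in these data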;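 further: 0% = DMSO wells and 100% = sodium butyrate wells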
DAX1 inh-1: DAX1 (NR0B1) inhibition, primary screen. HEK293T StAR-luciferase reporter, SF-1/DAX-1 repression relief. inhibition, % at 6.8 µM. hit rate 1.1% among 370,000;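 active means inhibition above the mean over all tested compounds plus 3 SD, cut at about 3.6% in these data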;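 further: 0% = DAX-1 cells with DMSO and 100% = cells lacking DAX-1 with DMSO; higher inhibition means more luminescence from relief of DAX-1 repression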
hcDAF12 agonist: H. contortus DAF-12 activation, primary screen | HEK293 hcDAF-12 lit1-tk-luc reporter, luminescence; 0% DMSO, 100% Δ7-dafachronic acid | activation, % at 6.8 µM | hit rate 1.4% among 370,000;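 active means activation above the mean of all tested compounds plus 3 SD, cut at about 5.5% in these data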;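 further: 100% = response to 3 µM Δ7-dafachronic acid high control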
ssDAF12 agonist: S. stercoralis DAF-12 activation, primary screen; AID 652126; HEK293 ssDAF-12/GRIP1 lit1-tk-luc reporter, luminescence; % of 3 µM dafachronic acid response; hit rate 1% among 370,000; activation, % at 6.8 µM;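 active means activation above the mean over all tested compounds plus 3 SD, cut at about 0.9% in these data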;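 further: 0% = DMSO-only wells and 100% = 3 µM delta7-dafachronic acid wells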
DAX1 inh-2: inhibitors of human orphan nuclear receptor DAX1 (NR0B1) | P51843 | HEK293 Gal4-DAX1 luciferase reporter, luminescence | inhibition, % at 6.75 µM | hit rate 0.99% among 340,000 | AID 504766;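 active means inhibition above the mean over all tested compounds plus 3 SD, cut at about 4.2% in these data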;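 further: 0% = DAX1-transfected cells with DMSO and 100% = empty-vector control cells with DMSO; inhibition shows as a rise in luminescence from relieved DAX1 repression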
Active calls of the source: *; x = no result given.

SMILES | AHR activator | hgDAF12 agonist | DAX1 inh-1 | hcDAF12 agonist | ssDAF12 agonist | DAX1 inh-2
COc1ccc(CCc2ccnc3ccccc23)cc1 | x | 0 | -2 | -1 | -1 | -1
CCS(=O)(=O)c1ccc2c(c1)NC(=O)C(CCO)O2 (configuration not stated) | -2 | 1 | -1 | 1 | -2 | 0
CCOc1c2ccc(C(=O)NCC34CC5CC(CC(C5)C3)C4)cc2nn1CC | 51* | 0 | 0 | -2 | -2 | 0
Cc1cc(/C=C2/C(=O)NN(c3ccccc3)C2=O)c(C)n1-c1ccc(O)cc1 | 25 | -8 | -1 | -4 | -2 | -2
Cc1ccc(NC(=O)CSc2nnc(-c3cccnc3)n2-c2ccc(C)cc2)cc1 | 4 | -2 | 0 | -2 | -1 | 0
CCOc1cc(/C=N/NC(=O)c2ccc(NC(=O)C3CC3)cc2)ccc1O | 4 | -2 | -2 | 3 | -1 | 0
Fc1ccc(Cn2cccc2C2=NC(c3ccccc3)CO2)cc1 (configuration not stated) | -2 | 4 | 0 | 1 | 0 | 0
Cc1ccc(NC(=O)CN2CCN(c3ccccn3)CC2)cc1S(=O)(=O)N(C)C | -1 | -2 | 0 | 1 | -2 | 0
CCc1cc2c3c(c(=O)oc2cc1O)CCCC3 | 76* | 1 | -1 | 3 | -1 | 0
Cc1cccc2nc3ccccc3cc12 | -1 | 1 | 0 | 0 | -1 | 2
COc1cc(OC)c(NC(=O)c2cncn2-c2ccc(F)cc2)cc1Cl | 65* | -1 | 0 | 0 | -1 | 0
C/C=C/C(=O)Nc1nnc(-c2ccccc2C)s1 | 11 | 1 | -1 | -3 | -1 | -1
COc1ccccc1/C=N/NC(=O)c1ccc2c(c1)OCO2 | 51* | 4 | 0 | 0 | -1 | 4.3*
OCc1ccccc1OCCOc1ccc(Cl)c2cccnc12 | 10 | 0 | 0 | 1 | -2 | 0
Cc1ccc(-n2c(=O)c3c(c4cc(C)ccc4n3C)n(CC(=O)NCC3CCCO3)c2=O)cc1 (configuration not stated) | x | 0 | 0 | 3 | 0 | 0
COC(=O)c1sc(NC(=O)CSc2nnnn2C)nc1C | 8 | 10 | 1 | 5.6* | 0 | 0
O=C(NCC(=O)N1CCCC(C(F)(F)F)C1)c1ccccc1Br (configuration not stated) | 23 | 1 | 1 | 4 | 1.3* | -1
C[C@@H]1C=C(C(=O)NC2CC2)O[C@H](OCc2ccc(CO)cc2)C1 | 1 | 2 | 0 | -1 | -1 | 0
COc1ccc(OCc2cc(C(=O)NC3CCOCC3)no2)c2ccccc12 | 17 | 3 | -2 | 6.3* | 0 | 0
CC(C)C[C@@H](CNCC(=O)[C@H](Cc1c[nH]c2ccccc12)NC(=O)c1[nH]cnc1C(=O)N[C@H](CN)CC(C)C)NC(=O)c1nc[nH]c1C(=O)N[C@@H](CC(=O)O)C(=O)O | x | 7 | 0 | 6 | 0 | 1
O=C(COC(=O)c1cccc([N+](=O)[O-])c1)Nc1ccc(Cl)cn1 | 6 | -1 | 1 | 3 | -1 | 0
Cc1ccc(NC(=O)COC(=O)CN2C(=O)C3CCCCC3C2=O)cc1S(=O)(=O)N1CCOCC1 (configuration not stated) | 4 | -3 | 0 | 2 | -2 | -1
Cc1ccc(NC(=O)c2cccnc2)cc1S(=O)(=O)N(C)C | 8 | -3 | 0 | 0 | -1 | 0
Cc1cc(C(=O)N/N=C/c2cccn2C)no1 | 3 | 3 | 0 | 2 | -1 | 0
O=C1c2ccccc2NC2(CCCC2)N1O | 2 | 2 | 0 | -1 | -1 | 0
SMILES | AHR activator | hgDAF12 agonist | DAX1 inh-1 | hcDAF12 agonist | ssDAF12 agonist | DAX1 inh-2
COc1ccc(/C=C/C(=O)Nc2cc(C)on2)cc1 | 23 | 9 | 2 | 2 | -1 | 0
COc1ccc(C(=O)Cc2ccc3c(c2)OCO3)c(O)c1 | 5 | 9 | 3 | 4 | 1.4* | 1
O=S(=O)(N/N=C1/CC(c2ccccc2)Oc2ccccc21)c1ccccc1 (configuration not stated) | x | 3 | 1 | -1 | -1 | 0
Cc1occc1C(=O)N/N=C/C=C/c1ccccc1 | 6 | 8 | 4 | 1 | 0 | 4
N#Cc1ccc(-c2nc3c4ccccc4ccn3c2Cc2cccc(Cl)c2)cc1 | x | 11* | 0 | 3 | -1 | x
O=C(NCc1ccccc1C(F)(F)F)c1cccc2c1C(=O)c1ccc(N3CCOCC3)cc1S2(=O)=O | 8 | 0 | 0 | -2 | -1 | 1
CC(OC(=O)c1n[nH]c2ccccc12)C(=O)Nc1ccccc1[N+](=O)[O-] (configuration not stated) | 25 | 4 | 0 | 3 | 1.0* | -1
Cc1ccc(/C(O)=C2\C(=O)C(=O)N(C)C2c2ccccc2[N+](=O)[O-])cc1 (configuration not stated) | 43 | 2 | 0 | 5 | 0 | 4
Cc1cc(C)n(Cc2ccc(C(=O)Nc3cccc(Br)c3)o2)n1 | 74* | -1 | 0 | -1 | -2 | -1
O=C(Nc1cccc(-c2cn3c(n2)SCC3)c1)c1ccc2c(c1)OCO2 | 50* | 2 | 0 | 1 | -2 | -2
CCc1c(C)nc(SCC(=O)Nc2ccc(Br)cc2)[nH]c1=O | 1 | 0 | 0 | 0 | -2 | 0
COc1ccc2c(c1)oc1c(SCc3nc4ccccc4[nH]3)nc(C)nc12 | 54* | 3 | 0 | 1 | -1 | 0
CC(OC(=O)Cc1coc2cc3c(cc12)CCC3)C(=O)NC(N)=O (configuration not stated) | 3 | 2 | 0 | -1 | -1 | -2
CN(C)CCCSc1nc2ccccc2s1 | -5 | 4 | 0 | 4 | 2.0* | 1
Cc1ccc(NS(=O)(=O)c2cc(NC(=O)c3ccc4c(c3)NC(=O)CS4)ccc2Cl)c(C)c1 | 54* | -3 | -1 | -3 | -2 | -1
Oc1c(/C=N/c2ccccn2)sc2ccccc12 | 24 | 3 | 1 | 4 | 1 | 4.7*
N#CCC(=O)N/N=C\c1ccccc1OC/C=C/c1ccccc1 | -1 | 8 | 4.3* | 1 | 0 | 2
COc1cc2cnc(-c3ccsc3)cc2cc1OC | 49* | 1 | 0 | 2 | 0 | 1
COc1ccc(O)c(/C=N/NC(=O)CCC(=O)Nc2cccc(C)c2)c1 | 10 | -3 | -1 | -1 | -1 | 0
CC(=O)c1ccc(N2C(=NC(=O)COc3ccccc3)SC3CS(=O)(=O)CC32)cc1 (configuration not stated) | 5 | 2 | 0 | 2 | -1 | 5.5*
COc1ccccc1CNC(=O)c1c(O)c2cc(OC)c(OC)cc2[nH]c1=O | 0 | -1 | 0 | 2 | -1 | 1
O=c1c2sc(-c3ccccc3)cc2nc2n1CCCCC2 | -7 | 12* | 3 | 4 | 0 | 5.0*
Cc1ccccc1Oc1cc(-n2ncc(Cl)c(Cl)c2=O)ncn1 | 32 | -2 | 1 | 3 | -2 | -5
CC1(C)CC(NC(=O)c2ccc(Cl)c(Cl)c2)CC(C)(C)N1 | 1 | 1 | 1 | 1 | -1 | 4.6*
O=C(O)c1[nH]c2ccccc2c1NS(=O)(=O)Cc1ccccc1 | 31 | 1 | -1 | 6.0* | 0 | 3

Screening data from PubChem.
